Rows were chosen to be rich in hits. Some 2.2% of all compounds tested hit in one or more screens of this group.
FUS yeast rescue = rescues growth of FUS-expressing yeast; AID 1347120; S. cerevisiae FUS-expressing, growth rescue, OD600, 24 h; Potency, µM (highest dose often 76.6 µM), most hits filed as activators; actives 0.24% (n = 390,000);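 further: plate controls were DMSO vehicle for no effect and reference control for full effect; nearly all actives have a fitted effect of over 55% in size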
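Yeast FUS proteinopathy model; galactose-induced FUS (2%), starting OD 0.005. Cpds in dilution series, 24hr, 30C, 99% humidity. Abs 600 nm growth. Pos ctrl CP55940 (top 92uM final); neg ctrl DMSO.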
Mito fusion act = mitochondrial division inhibition or fusion activation | S. cerevisiae fusion-defective mutant growth rescue, CellTiterGlo 48 h | actives 0.23% (n = 320,000) | Potency, µM (highest dose often 46.1 µM), for inactives: at the top dose growth rescue (activation), most hits filed as activators; further: % of control where 0% means no effect; nearly all actives have a fitted effect of over 45% in size
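Temperature-sensitive fusion-defective S. cerevisiae (e.g. fzo1-1, mgm1-5) were grown with compound in YPEG medium (3% ethanol, 3% glycerol) for 48 hours at 37C. Growth rescue was measured as viability by CellTiterGlo luminescence after 10 minutes at ambient.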
aSyn rescue = rescues yeast growth from alpha-synuclein toxicity. Yeast expressing alpha-synuclein, growth rescue, BacTiter-Glo, 24 h. Potency, µM (doses to about 46.1 µM), for the others: at the highest dose growth rescue (activation), actives largely listed as activators. actives 0.14% (n = 370,000). AID 652106; further: % of control where 0% means no effect; nearly all actives have a fitted effect of over 65% in size
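Galactose-induced alpha-syn yeast (OD600=0.02, raffinose-pregrown) + pinned cpd, 24 hr, 30 deg C; growth by BacTiter-Glo luminescence. Growth restoration scores as activation.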
Abeta rescue = restores growth of yeast expressing A-beta42 peptide. yeast expressing A-beta42, growth rescue, OD600, 48 h; response scale: 0% DMSO, 100% iron-clioquinol control. Potency, µM (titrated, usually from 46.1 µM), hits mostly activators. actives 0.063% (n = 410,000). AID 1347071; further: nearly all actives have a fitted effect of over 55% in size
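Growth rescue measured by 600 nm absorbance after 48 h yeast culture at 30 C with compound. Values normalized between DMSO and an equimolar ferric chloride plus clioquinol control.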
TDP-43 yeast inh = TDP-43 toxicity inhibition in yeast. TDP-43 expressing yeast growth rescue, BacTiter-Glo, 24 h. Potency, µM (doses to about 46.1 µM), without a hit: top-dose growth rescue (activation), hits mostly activators. actives 1.8% (n = 410,000). AID 652104; further: % of control where 0% means no effect; nearly all actives have a fitted effect of over 50% in size
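In this qHTS, compounds that restore growth of yeast expressing TDP-43 appear as activators. Cells (OD600=0.02, galactose medium, raffinose-pregrown) are incubated with compound 24 hr at 30 deg C and growth is quantified by BacTiter-Glo.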
An asterisk follows results filed as active; i = inactive; ? = inconclusive; nt = no result shown; [ ] = remark or other dose. The call rests on the fitted dose curve; in most records, active means well fitted curve in the direction sought with a large enough effect; inconclusive means small, poorly fitted or top-dose-only effect, or another doubt; inactive means no such curve, though single readings can be large; an effect the other way counts as inactive or inconclusive. Potency means the concentration at half of the fitted maximal effect.

SMILES | FUS yeast rescue | Mito fusion act | aSyn rescue | Abeta rescue | TDP-43 yeast inh
COC(=O)CCn1nnc(-c2ccc(C)cc2)n1 | i | -0.8% | 15.8% | i | -0.5%
Cc1nn2c(=O)cc(COc3ccc(/C=C(\C#N)C(=O)Nc4ccccc4)cc3Cl)nc2s1 | i | nt | nt | i | 7.6%
COc1ccc(/C(C)=N/NC(=S)NCCc2ccccc2)cc1 | i | 3.0% | -8.4% | 12.6µM* | -18.3%[0.397 µM]
CCCCCCOC(=O)c1ccc(N)cc1 | i | -16.5% | 1.7% | i | 12.6µM*
O=C(CSc1ccc2c(c1)OCCO2)Nc1ccc(Cl)cn1 | i | -0.5% | 8.0% | i | 11.2µM*
O=C(Oc1ccc(/C=N/O)cc1)c1ccccc1 | i | 1.4% | -3.8% | i | 11.2µM*
O=C(Nc1nnc(Cc2ccccc2)s1)c1ccco1 | i | 3.8% | -0.9% | i | 3.3%
O=c1[nH]c2ccccc2c2nc3ccccn3c12 | i | 3.9% | ? | i | 22.4µM*
O=C(c1cccs1)n1cc(C(=S)N2CCOCC2)c2ccccc21 | i | 10.6% | nt | i | 20µM*
Cc1sc2ncnc(N(C)C3CCCCC3)c2c1C | i | -0.8% | 5.0% | i | 15.8µM*
Cc1ccc(N(CC(=O)N2CCN(c3ccc(Cl)cc3)CC2)S(=O)(=O)c2c(C)nn(C)c2C)cc1 | i | nt | nt | i | 22.0%
COc1ccc(/C=N/Nc2cc(C)nc(-n3nc(C)cc3C)n2)cc1 | i | -1.9% | ? | i | 20µM*
C=Cc1ccc(Cn2c(C(=O)O)c(CNCc3ccccc3)c3ccc(C)cc32)cc1 | ? | nt | -37.5% | i | -3.1%
Cc1cc(N/N=C/c2cccc(Cl)c2)nc(-n2nc(C)cc2C)n1 | i | 5.8% | 12.0% | i | 14.1µM*
Cc1cc(C)n(-c2nc3cc(Cl)ccc3nc2N2CCN(c3cccc(C)c3C)CC2)n1 | i | nt | nt | i | 14.4%
Cc1ccc(C)c(S(=O)(=O)N2C(=S)NC(=O)C2C(C)C)c1 (stereo not given) | i | 17.2% | 11.9% | i | 35.5µM*
CCOc1ccc(S(=O)(=O)Nc2cccc(-c3ccc(OCC)nn3)c2)cc1 | i | nt | nt | i | 35.5µM*
O=c1[nH]c(=S)[nH]c2c1C(c1ccccc1)OC(C1CCCCC1)C2 (stereo not given) | i | nt | -0.4% | i | 0.0%
COc1cc(Cn2c3ccc(NC(=S)NCc4ccc(C)cc4)cc3c(=O)n2C)ccc1F | ? | nt | 4.8% | i | 15.4%
Nc1c(S(=O)(=O)c2ccccc2)c2nc3ccccc3nc2n1Cc1ccco1 | i | 4.7% | -3.4% | i | 0.0%
Cc1nc(C(=O)Nc2cccc(Cl)c2)nn1-c1cc(OC(C)C)c(Cl)cc1Cl | 31.6µM* | 18.1% | -11.1% | i | 5.2%
CSc1ccc(Cc2ccc(Cl)cc2Cl)nn1 | i | 0.7% | 0.0% | i | 11.2µM*
O=C(CN1C(=O)CC(c2ccco2)Sc2ccccc21)Nc1ccc(Br)cc1 (stereo not given) | i | nt | 7.5% | i | 4.2%
CNC(=O)C1Cc2c(-c3ccc4c(c3)OCO4)ccnc2O1 (stereo not given) | i | nt | -0.5% | i | 3.9%
Clc1ccc(N2CCN(Cc3ccc(Br)o3)CC2)cc1 | i | 1.4% | -5.0% | i | -24.8%
SMILES | FUS yeast rescue | Mito fusion act | aSyn rescue | Abeta rescue | TDP-43 yeast inh
COc1ccc(/C=N/NC(=S)SC)cc1OC | i | -5.5% | -18.5% | ? | 35.5µM*
O=c1ccn(Cc2ccccc2)c(SCc2ccccc2)n1 | nt | nt | -1.1% | i | 7.6%
CCOC(=O)C1=C(Cc2ccc(OC)cc2)C(=O)c2ccccc2C1=O | i | 3.6% | 20.1% | i | 12.6µM*
CC(=O)Nc1ccc(C(=O)Nc2nc(-c3ccccn3)cs2)cc1 | ? | 0.9% | -12.0% | i | 10.1%
Cc1ccc(Nc2cc(C)c(O)c(C)c2)cc1 | i | -1.4% | 3.6% | i | 12.6µM*
CCCCC1CC2=C(C(=O)OC(C)(C)O2)C(c2cccc3ccccc23)O1 (stereo not given) | i | nt | 27.2% | i | ?
CCCCOC(=O)c1ccc(N)cc1 | i | 11.2µM* | 0.3% | i | ?
CC(C)C(=O)N1c2nc(-c3ccco3)nn2C2(CCCCC2)[C@@H]2CCCC[C@@H]21 | i | nt | nt | i | -1.9%
O=[N+]([O-])c1cc(F)c2cccnc2c1O | i | -19.8% | ? | ? | 3.98µM*
Cc1cccc(Oc2c(C=O)c3ccccc3n2C)c1 | i | 5.7% | -4.8% | i | 17.8µM*
COc1ccc(C(O)c2nc(-c3ccccc3)cs2)cc1 (stereo not given) | i | nt | 20.3% | ? | 35.5µM*
COc1cc2c(NC3CCN(C)CC3)nc(N3CCCN(C)CC3)nc2cc1OCCCN1CCOCC1 | nt | nt | 6.0% | nt | nt
Cc1ccc(C(=O)CSc2nnc3n2CCCCC3)s1 | i | -12.9% | 7.2% | i | 26.6%
O=C(NNc1ccccc1F)c1ccccc1 | i | -3.2% | 8.5% | i | -17.0%[1.82 µM]
Cc1ccccc1N1CCN(C(=S)c2ccccc2)CC1 | nt | 16.1% | -2.9% | i | 11.2µM*
COc1ccc(/C=C/C(=O)c2ccc3c(c2)OCCO3)cc1[N+](=O)[O-] | i | -4.3% | 0.1% | i | 12.6µM*
Cc1nn(-c2ccccc2)c(Cl)c1C(=O)NNC(=O)c1ccccc1O | ? | 11.6% | -0.3%[1.84 µM] | i | -1.7%
COc1cccc(OCc2nc3ccccc3n2Cc2ccccc2C)c1 | i | nt | nt | ? | 22.4µM*
CCOC(=O)C1=CCN(S(=O)(=O)c2ccc(F)cc2)C1c1cccc(F)c1 (stereo not given) | i | nt | 12.0% | i | ?
CCC12CC3CC(C1)CC(C(=O)O)(C3)C2 | i | -4.1% | -0.3% | i | 14.1µM*
CCc1ccc(S(=O)(=O)Nc2cccc(-c3ccc(OC)nn3)c2)s1 | ? | nt | nt | i | 17.8µM*
COc1ccccc1C(=O)Nc1ccc(Br)c2cccnc12 | i | 1.6% | 7.5% | i | 13.7%
CC(=O)Nc1ccc(C(=O)OCc2ccc(Br)cc2)cc1 | nt | 15.8µM* | -27.9% | i | 26.5%
CC(C)(CC(=O)O)Cc1nc(-c2ccc(Cl)cc2)no1 | i | -0.2% | -3.4% | i | 31.6µM*
CCOc1ccc(NS(=O)(=O)c2ccc3[nH]c(=O)[nH]c3c2)cc1 | i | 0.5% | -9.2% | i | -13.5%
CCOc1ccc(-n2c(C)cc(C(=O)CCl)c2C)cc1 | i | -7.2% | -21.6% | i | 8.91µM*

Bioassay records: PubChem BioAssay, National Center for Advancing Translational Sciences (NCATS)
